We go through 40 compounds from PubChem BioAssay.

A number with no mark means an inactive call. The source made the active and inactive calls. Unless noted, no stated cut-off is given here; in the data, active means inhibition above about 30%; inactive means the rest.

Chain of Nuclear receptor coactivator 3 (Homo sapiens) (Q9Y6Q9 whole entry, looked up, the tested form may be a part): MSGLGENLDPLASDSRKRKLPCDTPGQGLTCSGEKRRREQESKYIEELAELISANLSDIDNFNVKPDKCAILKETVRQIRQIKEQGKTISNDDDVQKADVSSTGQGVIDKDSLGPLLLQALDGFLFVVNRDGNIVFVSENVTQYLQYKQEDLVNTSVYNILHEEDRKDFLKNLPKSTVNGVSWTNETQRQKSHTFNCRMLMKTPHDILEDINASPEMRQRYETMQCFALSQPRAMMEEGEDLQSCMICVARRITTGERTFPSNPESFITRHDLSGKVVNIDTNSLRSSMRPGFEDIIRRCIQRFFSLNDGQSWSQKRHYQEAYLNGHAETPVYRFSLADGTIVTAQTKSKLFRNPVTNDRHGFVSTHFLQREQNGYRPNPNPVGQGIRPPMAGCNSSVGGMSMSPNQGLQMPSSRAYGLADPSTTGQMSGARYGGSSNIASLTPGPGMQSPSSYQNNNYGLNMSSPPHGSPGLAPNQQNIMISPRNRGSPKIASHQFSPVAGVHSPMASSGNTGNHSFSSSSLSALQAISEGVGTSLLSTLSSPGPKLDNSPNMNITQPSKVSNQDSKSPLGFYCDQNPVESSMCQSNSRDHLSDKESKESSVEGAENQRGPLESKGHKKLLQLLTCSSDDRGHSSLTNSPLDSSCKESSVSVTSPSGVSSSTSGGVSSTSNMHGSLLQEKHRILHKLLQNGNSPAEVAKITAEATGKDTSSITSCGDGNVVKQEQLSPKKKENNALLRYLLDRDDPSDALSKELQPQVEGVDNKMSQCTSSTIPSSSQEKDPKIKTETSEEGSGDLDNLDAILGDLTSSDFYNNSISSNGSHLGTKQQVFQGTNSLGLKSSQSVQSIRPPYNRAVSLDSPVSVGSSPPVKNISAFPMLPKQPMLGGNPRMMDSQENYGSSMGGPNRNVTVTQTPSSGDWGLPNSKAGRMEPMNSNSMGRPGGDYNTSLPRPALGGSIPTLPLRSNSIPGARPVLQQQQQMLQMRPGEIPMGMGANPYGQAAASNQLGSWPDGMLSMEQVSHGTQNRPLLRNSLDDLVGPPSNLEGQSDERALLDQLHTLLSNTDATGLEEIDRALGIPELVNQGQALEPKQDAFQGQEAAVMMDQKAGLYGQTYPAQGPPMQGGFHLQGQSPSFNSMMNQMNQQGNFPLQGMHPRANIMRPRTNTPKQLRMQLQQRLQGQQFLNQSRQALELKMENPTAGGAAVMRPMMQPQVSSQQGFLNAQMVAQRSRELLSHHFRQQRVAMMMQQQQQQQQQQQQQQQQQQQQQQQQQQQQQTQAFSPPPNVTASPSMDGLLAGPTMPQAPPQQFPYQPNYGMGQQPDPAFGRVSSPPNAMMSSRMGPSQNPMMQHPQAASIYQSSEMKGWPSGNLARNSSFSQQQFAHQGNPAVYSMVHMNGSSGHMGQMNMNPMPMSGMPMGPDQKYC

One test addresses Nuclear receptor coactivator 3 (Homo sapiens) (UniProt Q9Y6Q9). The experiment in a line: NCOA3 GAL4-fusion reporter inhibition – cell-based, luminescence, quadruplicate, confirmation (AID 588792;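 active means mean inhibition over 43.08%, the solvent-only control mean plus 3 SD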;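 further: 0% = DMSO treated cells and 100% = gossypol at 36 µM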). The note with it: HEK293 GAL4-SRC3 luciferase reporter, at 3.6 µM, stronger effect = higher value. (In general: A reporter such as luciferase makes a cellular process visible.)
For orientation: inhibition means the relative decrease from the control value, in per cent. With `Cc1cc(C(=O)COC(=O)c2ccccc2Br)c(C)n1CC1CCCO1` (stereo not given), the inhibition is 77.5% (active).

For the compound `CC1CCc2nc(N)c(C#N)c(-c3cccnc3)c2C1` (stereo not given), the inhibition is 66.7% (active).

Regarding `O=C(CCl)N(c1ccccc1)C1CCS(=O)(=O)C1` (stereo not given), the inhibition was 55.4% (active).

In the case of `CC(=O)OC[C@]12CC[C@H]3[C@@](C)(CC[C@H]4C(C)(C)CCC[C@]34C)[C@@H]1CC(C1=CC(=O)OC1O)O2` (stereo not given in full), the inhibition is 93.2% (active).

For `CC1CCCN(c2ncnc3c2cnn3-c2ccc(Cl)cc2)C1` (stereo not given), the inhibition is 88.7% (active).

For `Cc1ccc(/C=C2\SC(=S)N(CCCC(=O)Nc3ccccn3)C2=O)cc1`, the inhibition is 49.1% (active).

Turning to `COc1ccc(-n2ncc3c(N(C)C4CCCCC4)ncnc32)cc1`, the inhibition was 63.9% (active).

As for `c1csc(CNc2ccc3c(c2)OCCO3)c1`, the inhibition was 23.3%.

Take `Cc1cc(C(=O)COC(=O)c2ccccc2O)c(C)n1Cc1cccs1`: the inhibition is 85.3% (active).

Turning to `COc1ccccc1-c1nnc(Sc2nc([N+](=O)[O-])nn2C)o1`, the inhibition is 58.5% (active).

With `Nc1ccc(-c2cc3ccccc3oc2=O)cc1`, the inhibition was 43.5% (active).

In the case of `OCC1OC(n2ccc3c2ncn2ncnc32)C(O)C1O` (stereo not given), the inhibition was 64.6% (active).

Consider `COc1ccc2cc3c(N)nn(C(=O)c4ccccc4[N+](=O)[O-])c3nc2c1`, for which the inhibition was 76.5% (active).

For `O=C(CC1CS(=O)(=O)CC1CC(=O)Nc1ccc2c(c1)OCCO2)Nc1ccc2c(c1)OCCO2` (stereo not given), the inhibition is 37.1%.

As to `CC1CCC(C(C)C)C(OC(=O)Cn2c(-c3ccc(F)cc3)[n+](C)c3ccccc32)C1` (stereo not given), the inhibition is 69.1% (active).

For the compound `CC(C)Nc1ncnc2ccc(Br)cc12`, the inhibition is 74.3% (active).

With `Nc1cc2ccncc2c2ccccc12`, the inhibition was 72% (active).

Turning to `Cc1ccc2oc(/N=C(\N)NC(=O)C(C)(C)C)nc2c1`, the inhibition is 82.8% (active).

Consider `COC1=CC(=O)c2c(ccc3ncnc(N)c23)C1=O`, for which the inhibition is 60.8% (active).

Consider `CC(C)(C)C(=O)/C(=C/c1ccncc1)n1cncn1`, for which the inhibition is 69.2% (active).

With `O=c1c2ccccc2oc2cc(C#CC3(O)CCCCC3)ccc12`, the inhibition is 32.4%.

On to `Cc1cc(C(=O)CN2C(=O)c3ccccc3S2(=O)=O)c(C)n1CC1CCCO1` (stereo not given), for which the inhibition is 82.9% (active).

Turning to `CC(C)(C)OC(=O)NCCCCCc1cn([C@@H](CO)C(=O)NCCCCCCCCCCC(=O)N2CCN(C(=O)OC(C)(C)C)CC2)nn1`, the inhibition is 23.4%.

As to `Clc1ccc(-n2ncc3c(N4CCCCCC4)ncnc32)cc1`, the inhibition is 77% (active).

On to `CC(=O)NC(c1ccc(C(C)C)cc1)c1ccc2cccnc2c1O` (stereo not given), for which the inhibition is 74.3% (active).

Take `Cc1ccc(C(=O)N/N=C/c2c(O)ccc3ccccc23)cn1`: the inhibition is 65.9% (active).

As to `CCOc1cc(CNc2ccc3c(c2)OCCO3)cc(Br)c1OC`, the inhibition was 50.5% (active).

`COc1cccc(-c2nnc3n2N=C(C(C)(C)C)CS3)c1`: the inhibition was 89.1% (active).

As to `Cc1ccc(C(=O)N/N=C/c2ccc([N+](=O)[O-])s2)cc1`, the inhibition was 54.5% (active).

Regarding `C=C1C(=O)C2=CC1CCC(=O)C1(C)CCC(OC(C)=O)C(C)(C)C1CC2O` (stereo not given), the inhibition is 35.4%.

As for `COc1cccc(N2CCN(c3ncnc4c3cnn4-c3ccc(C)cc3C)CC2)c1`, the inhibition was 88.3% (active).

`COc1cc(NC(=O)COc2cc(O)c3c(c2)OC(C)(C)CC3=O)cc(OC)c1OC`: the inhibition is 17.8%.

As for `Cc1ccc(Nc2nc(N)nc(CCl)n2)c(C)c1`, the inhibition is 74% (active).

Take `CC(C)(C)NCC(=Cc1ccccc1)C(=O)c1ccccc1`: the inhibition is 50% (active).

In the case of `CCCNC1=C(N(C(C)=O)c2cccc(F)c2)C(=O)c2ccccc2C1=O`, the inhibition was 49.9% (active).

In the case of `CCOC(=O)c1ccc(NC(=O)c2ccc(C)c(S(=O)(=O)N3CCOCC3)c2)cc1`, the inhibition was 31.4%.

For the compound `NC(=S)NN=Cc1nccc2c(C(F)(F)C(F)(F)C(F)(F)F)cccc12`, the inhibition was 93.5% (active).

Turning to `COC1=CC(=O)c2nc(Cl)ccc2C1=O`, the inhibition was 67.8% (active).

For `COc1cccc2c1C(=O)c1c(O)c3c(c(O)c1C2=O)CC(O)(C(C)=O)CC3OC1CC(N(C)C)C(O)C(C)O1` (stereo not given), the inhibition is 94.2% (active).

In the case of `C[C@@H](C(=O)Nc1ccc2c(c1)OCCO2)n1c(=O)[nH]c2ccccc2c1=O`, the inhibition was 34.5%.

For another test, the system named is transactivating tegument protein VP16 (Human herpesvirus 1), Gal4-VP16 luciferase reporter. Nature of the test: repression of VP16-driven luciferase reporter – cell-based, luminescence, high throughput, counter-screen for SRC3 inhibitor project (AID 588794). The conditions noted are these: mammalian cells, at 3.6 µM, stronger effect = higher value.
For the compound `Cc1cc(C(=O)COC(=O)c2ccccc2Br)c(C)n1CC1CCCO1` (stereo not given), the inhibition was 71.7% (active).

Regarding `CC1CCc2nc(N)c(C#N)c(-c3cccnc3)c2C1` (stereo not given), the inhibition is 57.9% (active).

For the compound `O=C(CCl)N(c1ccccc1)C1CCS(=O)(=O)C1` (stereo not given), the inhibition is 18%.

With `CC(=O)OC[C@]12CC[C@H]3[C@@](C)(CC[C@H]4C(C)(C)CCC[C@]34C)[C@@H]1CC(C1=CC(=O)OC1O)O2` (stereo not given in full), the inhibition is 90% (active).

For `CC1CCCN(c2ncnc3c2cnn3-c2ccc(Cl)cc2)C1` (stereo not given), the inhibition was 84.3% (active).

Turning to `Cc1ccc(/C=C2\SC(=S)N(CCCC(=O)Nc3ccccn3)C2=O)cc1`, the inhibition is 33.9% (active).

For `COc1ccc(-n2ncc3c(N(C)C4CCCCC4)ncnc32)cc1`, the inhibition was 53.6% (active).

In the case of `c1csc(CNc2ccc3c(c2)OCCO3)c1`, the inhibition was -33.9%.

Turning to `Cc1cc(C(=O)COC(=O)c2ccccc2O)c(C)n1Cc1cccs1`, the inhibition was 84.9% (active).

With `COc1ccccc1-c1nnc(Sc2nc([N+](=O)[O-])nn2C)o1`, the inhibition was 32.7% (active).

For the compound `Nc1ccc(-c2cc3ccccc3oc2=O)cc1`, the inhibition is 20.6%.

Regarding `OCC1OC(n2ccc3c2ncn2ncnc32)C(O)C1O` (stereo not given), the inhibition is 44.2% (active).

As to `COc1ccc2cc3c(N)nn(C(=O)c4ccccc4[N+](=O)[O-])c3nc2c1`, the inhibition is 59.9% (active).

For the compound `O=C(CC1CS(=O)(=O)CC1CC(=O)Nc1ccc2c(c1)OCCO2)Nc1ccc2c(c1)OCCO2` (stereo not given), the inhibition was -5.19%.

Consider `CC1CCC(C(C)C)C(OC(=O)Cn2c(-c3ccc(F)cc3)[n+](C)c3ccccc32)C1` (stereo not given), for which the inhibition is 45.8% (active).

Consider `CC(C)Nc1ncnc2ccc(Br)cc12`, for which the inhibition is 72.7% (active).

Turning to `Nc1cc2ccncc2c2ccccc12`, the inhibition was 51.6% (active).

As to `Cc1ccc2oc(/N=C(\N)NC(=O)C(C)(C)C)nc2c1`, the inhibition was 73.6% (active).

Turning to `COC1=CC(=O)c2c(ccc3ncnc(N)c23)C1=O`, the inhibition is 65.1% (active).

With `CC(C)(C)C(=O)/C(=C/c1ccncc1)n1cncn1`, the inhibition was 55.3% (active).

Regarding `O=c1c2ccccc2oc2cc(C#CC3(O)CCCCC3)ccc12`, the inhibition was 33.5% (active).

Consider `Cc1cc(C(=O)CN2C(=O)c3ccccc3S2(=O)=O)c(C)n1CC1CCCO1` (stereo not given), for which the inhibition is 62.8% (active).

In the case of `CC(C)(C)OC(=O)NCCCCCc1cn([C@@H](CO)C(=O)NCCCCCCCCCCC(=O)N2CCN(C(=O)OC(C)(C)C)CC2)nn1`, the inhibition was 66.8% (active).

Regarding `Clc1ccc(-n2ncc3c(N4CCCCCC4)ncnc32)cc1`, the inhibition is 69.2% (active).

Consider `CC(=O)NC(c1ccc(C(C)C)cc1)c1ccc2cccnc2c1O` (stereo not given), for which the inhibition is 58.4% (active).

Consider `Cc1ccc(C(=O)N/N=C/c2c(O)ccc3ccccc23)cn1`, for which the inhibition is 62.9% (active).

As for `CCOc1cc(CNc2ccc3c(c2)OCCO3)cc(Br)c1OC`, the inhibition is 29.5% (active).

`COc1cccc(-c2nnc3n2N=C(C(C)(C)C)CS3)c1`: the inhibition was 64.5% (active).

As to `Cc1ccc(C(=O)N/N=C/c2ccc([N+](=O)[O-])s2)cc1`, the inhibition was 39.1% (active).

On to `C=C1C(=O)C2=CC1CCC(=O)C1(C)CCC(OC(C)=O)C(C)(C)C1CC2O` (stereo not given), for which the inhibition is 53.2% (active).

As to `COc1cccc(N2CCN(c3ncnc4c3cnn4-c3ccc(C)cc3C)CC2)c1`, the inhibition was 81.1% (active).

Turning to `COc1cc(NC(=O)COc2cc(O)c3c(c2)OC(C)(C)CC3=O)cc(OC)c1OC`, the inhibition is 41.5% (active).

On to `Cc1ccc(Nc2nc(N)nc(CCl)n2)c(C)c1`, for which the inhibition is 32.8% (active).

Consider `CC(C)(C)NCC(=Cc1ccccc1)C(=O)c1ccccc1`, for which the inhibition is 82.9% (active).

For `CCCNC1=C(N(C(C)=O)c2cccc(F)c2)C(=O)c2ccccc2C1=O`, the inhibition is 65.3% (active).

As for `CCOC(=O)c1ccc(NC(=O)c2ccc(C)c(S(=O)(=O)N3CCOCC3)c2)cc1`, the inhibition is 47.9% (active).

For the compound `NC(=S)NN=Cc1nccc2c(C(F)(F)C(F)(F)C(F)(F)F)cccc12`, the inhibition was 87.2% (active).

As to `COC1=CC(=O)c2nc(Cl)ccc2C1=O`, the inhibition is 55.1% (active).

For `COc1cccc2c1C(=O)c1c(O)c3c(c(O)c1C2=O)CC(O)(C(C)=O)CC3OC1CC(N(C)C)C(O)C(C)O1` (stereo not given), the inhibition was 95.8% (active).

As to `C[C@@H](C(=O)Nc1ccc2c(c1)OCCO2)n1c(=O)[nH]c2ccccc2c1=O`, the inhibition was -0.03%.
